# Where “and” joins values, the source holds several entries; their conditions need not be identical. Identical values can stand only once. Inconclusive results are not listed. Calls of active or inactive are those of the source.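 The calls were made as follows, unless noted: active = normalized viability below 100% at a tested concentration; inactive = the rest.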
# Key:
# [1] = growth inhibition of DIPG glioma cells, dose response, cell-based, SU-DIPG-XVII, MIPE5.0, CellTiter-Glo, qHTS (AID 1347060; cut-off not given, nearly all actives have AC50 up to about 26 µM;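 as to AC50: cells exposed to compound for 48 hours before viability readout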); details: SU-DIPG-XVII viability, CellTiter-Glo ATP luminescence
# [2] = growth inhibition of DIPG glioma cells, dose response, cell-based, JHH-DIPG-1, MIPE4.0, CellTiter-Glo, qHTS (AID 1347062; cut-off not given, nearly all actives have AC50 up to about 27 µM;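 as to AC50: cells exposed to compound for two days before readout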); details: JHH-DIPG-1 viability, CellTiter-Glo ATP luminescence
# [3] = growth inhibition of DIPG glioma cells, dose response, cell-based, SU-DIPG-IV, MIPE4.0, CellTiter-Glo, qHTS (AID 1347063; cut-off not given, nearly all actives have AC50 up to about 30 µM;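 also: compound exposure lasted 48 hours before the viability readout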); details: SU-DIPG-IV viability, CellTiter-Glo ATP luminescence
# [4] = viability loss in pontine glioma line – cell-based, SU-DIPG-XXV, MIPE5.0, CellTiter-Glo, qHTS, dose response (AID 1347065; cut-off not given, nearly all actives have AC50 up to about 26 µM;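 also: cells exposed to compound for 48 hours before ATP readout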); details: CellTiter-Glo ATP luminescence
# [5] = SU-DIPG-VI glioma cell viability, MIPE4.0 library, CellTiter-Glo luminescence, qHTS (AID 1347066; cut-off not given, nearly all actives have AC50 up to about 30 µM;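 also: cells exposed to compound for 48 hours before readout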); details: CellTiter-Glo ATP luminescence
# [6] = JHH-DIPG-1 glioma cell viability, MIPE5.0 library, CellTiter-Glo luminescence, qHTS (AID 1347067; cut-off not given, nearly all actives have AC50 up to about 26 µM;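 also: cells exposed to compound for 48 hours before readout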); details: JHH-DIPG-1 glioma viability, CellTiter-Glo ATP luminescence
# [7] = modifiers of HSF1 nuclear foci, imaging, Selleck Cancer Library (AID 1347162; in the data active = plate-normalised HSF1 focus index below about 0.46); details: human cells, at 10 µM; SSMD: measured here: HSF1 foci SSMD mean; cell count: measured here: cell number; plate-normalised HSF1 focus index: stronger effect = lower value
# [8] = LFS_MB_P medulloblastoma growth inhibition, cell-based, chromothripsis tumors, cisplatin or BGB combos (AID 1671449; in the data active = inhibition above about 80%;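 also: cells exposed for 96 hours; 0% = vehicle DMSO and 100% = killing by high DMSO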); details: LFS_MB_P medulloblastoma cells
# [9] = HDN33 neuroblastoma growth inhibition, cell-based, chromothripsis tumors, cisplatin or BGB combos (AID 1671450; in the data active = inhibition above about 80%;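 also: cells exposed to compound for four days; 0% = vehicle DMSO and 100% = cell killing by high DMSO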); details: HDN33 neuroblastoma cells, stronger effect = higher value
# [10] = ICB984 medulloblastoma cell growth inhibition, synergistic combos for chromothripsis tumors, cisplatin or BGB combos (AID 1671451; call rule not given here;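 also: cells exposed for 96 hours before readout; 0% = vehicle DMSO and 100% = killing by high DMSO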); details: ICB984 medulloblastoma cells, drug combinations, stronger effect = higher value
# [11] = HTB85 osteosarcoma cell growth inhibition, synergistic combos for chromothripsis tumors, BGB or cisplatin IC20 combos (AID 1671453; in the data active = inhibition above about 80%;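 also: cells exposed for 96 hours before readout; 0% = vehicle DMSO and 100% = high DMSO killing control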); details: HTB85 osteosarcoma cells, drug combinations, stronger effect = higher value
# [12] = MDA-MB-436 breast carcinoma cell growth inhibition, synergistic combos for chromothripsis tumors, BGB or cisplatin combos (AID 1671458; call rule not given here;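 also: cells exposed for 96 hours; 0% = vehicle DMSO and 100% = killing by high DMSO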); details: MDA-MB-436 breast carcinoma growth inhibition, drug combinations, stronger effect = higher value
# [13] = growth inhibition of BT084 medulloblastoma cells, cell-based, ICGC_MB145, cisplatin and BGB IC40 combos (AID 1671461; in the data active = inhibition above about 80%;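 also: cells exposed to drugs for 96 hours; 0% = vehicle DMSO and 100% = high DMSO full killing control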); details: drug combinations, stronger effect = higher value
# [14] = growth inhibition of RCMB18 medulloblastoma cells, cell-based, cisplatin and BGB IC40 combos (AID 1671462; in the data active = inhibition above about 80%;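 also: cells exposed to compound for four days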); details: stronger effect = higher value
# [15] = growth inhibition of CRL1545 osteosarcoma cells, cell-based, cisplatin and BGB IC20 combos (AID 1671464; in the data active = inhibition above about 80%;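 also: cells exposed to compound for 96 hours before readout; 0% = vehicle DMSO and 100% = high DMSO killing control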); details: stronger effect = higher value
# [16] = SU-DIPG-XXV glioma cell viability, MIPE5.0 library, qHTS (AID 1347068; cut-off not given, nearly all actives have IC50 up to about 30 µM;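 also: cells exposed to compound for 48 hours before viability readout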)
# [17] = ovarian cancer cell viability with rucaparib, profiling panel, oncology-focused library, rucaparib conditional (AID 1508598); details: patient-derived ovarian cancer cells, CellTiter-Glo viability, 144 h, stronger effect = lower value
# [18] = measured here: with BGB IC20 combination, at 0.5 µM
# [19] = measured here: with cisplatin IC20 combination, at 0.5 µM
structure (smiles),measurement,setting,value
C[C@]1(c2nc3c(C(N)=O)cccc3[nH]2)CCCN1,outcome,[1],inactive
same,outcome,[2],inactive
same,outcome,[3],inactive
same,outcome,[4],inactive
same,outcome,[5],inactive
same,outcome,[6],inactive
same,SSMD,[7],0.253
same,cell count,[7],7190
same,plate-normalised HSF1 focus index,[7],1.01 (inactive)
same,inhibition,"[8]; at 0.5 µM, stronger effect = higher value",-27.2% (inactive) and -25.3% (inactive)
same,inhibition,"[8]; measured here: combination with BGB IC20, at 0.005 µM",-35.2% and -15.1%
same,inhibition,"[8]; measured here: combination with BGB IC40, at 0.005 µM",-26.8% and -17.3%
same,inhibition,"[8]; measured here: combination with BGB IC40, at 0.05 µM",-28.3% and -28.8%
same,inhibition,"[8]; measured here: combination with cisplatin, at 0.5 µM, stronger effect = higher value",-54% and -57%
same,inhibition,"[8]; measured here: combination with cisplatin, at 5 µM, stronger effect = higher value",-58.4% and -45%
same,inhibition,"[9]; BGB combo, at 5 µM",-41.3% and 0.864%
same,inhibition,[9]; at 0.5 µM,-26.5% (inactive) and -7.62% (inactive)
same,inhibition,"[9]; cisplatin combo, at 5 µM",-8.25% and -1.94%
same,inhibition,[9]; [18],-35.3% and -12.7%
same,inhibition,[9]; [19],-24.4% and -3.22%
same,inhibition,"[9]; single agent, at 5 µM",-21.8% and -0.922%
same,inhibition,"[10]; BGB IC20 combo, at 0.005 µM",-10.4% and 0.353%
same,inhibition,"[10]; BGB IC40 combo, at 0.005 µM",-32.9% and -29.7%
same,inhibition,"[10]; BGB IC40 combo, at 0.05 µM",-67.4% and -16%
same,inhibition,[10]; at 0.5 µM,-18.7% (inactive) and -15.6% (inactive)
same,inhibition,"[10]; cisplatin combo, at 0.05 µM",-73.4% and -19.3%
same,inhibition,"[10]; cisplatin combo, at 0.5 µM",-14.2% and -3.56%
same,inhibition,"[10]; cisplatin combo, at 5 µM",-53.1% and -59.6%
same,inhibition,"[10]; measured here: 5 uM single agent, at 5 µM",-10.3% and -11.7%
same,inhibition,[11]; at 0.5 µM,-20.2% (inactive) and -2.71% (inactive)
same,inhibition,"[11]; measured here: with BGB IC20, at 0.5 µM",-24.9% and -6.8%
same,inhibition,"[11]; measured here: with BGB IC20, at 5 µM",-10.1% and -13%
same,inhibition,"[11]; measured here: with cisplatin IC20, at 0.5 µM",-31.1% and -8.43%
same,inhibition,"[11]; measured here: with cisplatin IC20, at 5 µM",-30% and -31.9%
same,inhibition,"[11]; single agent, at 5 µM",-4.02% and -2.12%
same,inhibition,[12]; at 0.5 µM,-1.32% (inactive) and -13.2% (inactive)
same,inhibition,"[12]; measured here: BGB combination, at 0.5 µM",-3.82% and -21.5%
same,inhibition,"[12]; measured here: BGB combination, at 5 µM",-15.2% and -14.8%
same,inhibition,"[12]; measured here: cisplatin combination, at 0.5 µM",-9.15% and -22.2%
same,inhibition,"[12]; measured here: cisplatin combination, at 5 µM",7.37% and -17%
same,inhibition,[13]; at 0.5 µM,-14.1% (inactive) and -22% (inactive)
same,inhibition,"[13]; cisplatin combination, at 0.5 µM",-37.9% and -21.6%
same,inhibition,"[13]; cisplatin combination, at 5 µM",2.98% and -9.14%
same,inhibition,"[13]; measured here: BGB IC40 combination 0.05 uM, at 0.05 µM",13.6% and 2.76%
same,inhibition,"[13]; single agent, at 5 µM",-8.42% and -18.5%
same,inhibition,[14]; at 0.5 µM,-11.5% (inactive) and -16.6% (inactive)
same,inhibition,"[14]; cisplatin combo, at 5 µM",-70.2% and -50.3%
same,inhibition,"[14]; measured here: BGB IC40 combination, at 0.05 µM",-22.5% and 6.81%
same,inhibition,"[14]; measured here: combination with cisplatin, at 0.5 µM",-15.1%
same,inhibition,"[14]; single agent, at 5 µM",-28.5% and -25.1%
same,inhibition,[15]; at 0.5 µM,-23.7% (inactive) and 9.34% (inactive)
same,inhibition,[15]; [18],-29.8% and -8.71%
same,inhibition,[15]; [19],-22.5% and 16.5%
same,inhibition,"[15]; single agent, at 0.05 µM",-19.2% and -14.5%
same,inhibition,"[15]; single agent, at 5 µM",-45.7% and -33.6%
CC1(C)CCC(c2ccc(Cl)cc2)=C(CN2CCN(c3ccc(C(=O)NS(=O)(=O)c4ccc(N[C@H](CCN5CCOCC5)CSc5ccccc5)c(S(=O)(=O)C(F)(F)F)c4)cc3)CC2)C1,AC50,[1],8.33 µM (active)
same,AC50,[2],18.7 µM (active)
same,AC50,[3],2.09 µM (active)
same,AC50,[4],0.148 µM (active)
same,AC50,[5],0.59 µM (active)
same,AC50,[6],7.42 µM (active)
same,IC50,[16],3.32 µM (active)
same,SSMD,[7],-3.49
same,cell count,[7],6830
same,plate-normalised HSF1 focus index,[7],0.875 (inactive)
same,viability,"[17]; at 0.000305 µM, OCI-C5x cells, with rucaparib 10 µM, 100% = cells with rucaparib alone",37.1% (active)
same,viability,"[17]; at 0.000305 µM, OCI-C5x cells, without rucaparib",78.4% (active)
same,viability,"[17]; at 0.000305 µM, OCI-P5x cells, with rucaparib 20 µM, 100% = cells with rucaparib alone",132% (inactive)
same,viability,"[17]; at 0.000305 µM, OCI-P5x cells, without rucaparib",120% (inactive)
same,viability,"[17]; at 0.00122 µM, OCI-C5x cells, with rucaparib 10 µM, 100% = cells with rucaparib alone",12.7% (active)
same,viability,"[17]; at 0.00122 µM, OCI-C5x cells, without rucaparib",34.9% (active)
same,viability,"[17]; at 0.00122 µM, OCI-P5x cells, with rucaparib 20 µM, 100% = cells with rucaparib alone",118% (inactive)
same,viability,"[17]; at 0.00122 µM, OCI-P5x cells, without rucaparib",106% (inactive)
same,viability,"[17]; at 0.00488 µM, OCI-C5x cells, with rucaparib 10 µM, 100% = cells with rucaparib alone",32.2% (active)
same,viability,"[17]; at 0.00488 µM, OCI-C5x cells, without rucaparib",62.4% (active)
same,viability,"[17]; at 0.00488 µM, OCI-P5x cells, with rucaparib 20 µM, 100% = cells with rucaparib alone",127% (inactive)
same,viability,"[17]; at 0.00488 µM, OCI-P5x cells, without rucaparib",105% (inactive)
same,viability,"[17]; at 0.0195 µM, OCI-C5x cells, with rucaparib 10 µM, 100% = cells with rucaparib alone",19.9% (active)
same,viability,"[17]; at 0.0195 µM, OCI-C5x cells, without rucaparib",46.8% (active)
same,viability,"[17]; at 0.0195 µM, OCI-P5x cells, with rucaparib 20 µM, 100% = cells with rucaparib alone",110% (inactive)
same,viability,"[17]; at 0.0195 µM, OCI-P5x cells, without rucaparib",101% (inactive)
same,viability,"[17]; at 0.0781 µM, OCI-C5x cells, with rucaparib 10 µM, 100% = cells with rucaparib alone",14.8% (active)
same,viability,"[17]; at 0.0781 µM, OCI-C5x cells, without rucaparib",15.9% (active)
same,viability,"[17]; at 0.0781 µM, OCI-P5x cells, with rucaparib 20 µM, 100% = cells with rucaparib alone",110% (inactive)
same,viability,"[17]; at 0.0781 µM, OCI-P5x cells, without rucaparib",102% (inactive)
same,viability,"[17]; at 0.313 µM, OCI-C5x cells, with rucaparib 10 µM, 100% = cells with rucaparib alone",10.6% (active)
same,viability,"[17]; at 0.313 µM, OCI-C5x cells, without rucaparib",18.4% (active)
same,viability,"[17]; at 0.313 µM, OCI-P5x cells, with rucaparib 20 µM, 100% = cells with rucaparib alone",100% (inactive)
same,viability,"[17]; at 0.313 µM, OCI-P5x cells, without rucaparib",92.1% (active)
same,viability,"[17]; at 1.25 µM, OCI-C5x cells, with rucaparib 10 µM, 100% = cells with rucaparib alone",10.8% (active)
same,viability,"[17]; at 1.25 µM, OCI-C5x cells, without rucaparib",15.2% (active)
same,viability,"[17]; at 1.25 µM, OCI-P5x cells, with rucaparib 20 µM, 100% = cells with rucaparib alone",90.1% (active)
same,viability,"[17]; at 1.25 µM, OCI-P5x cells, without rucaparib",88.9% (active)
same,viability,"[17]; at 5 µM, OCI-C5x cells, with rucaparib 10 µM, 100% = cells with rucaparib alone",4.72% (active)
same,viability,"[17]; at 5 µM, OCI-C5x cells, without rucaparib",11.9% (active)
same,viability,"[17]; at 5 µM, OCI-P5x cells, with rucaparib 20 µM, 100% = cells with rucaparib alone",0.895% (active)
same,viability,"[17]; at 5 µM, OCI-P5x cells, without rucaparib",10.5% (active)

# Source: PubChem BioAssay
